Screening results as filed in PubChem BioAssay.
MITF inh = MITF inhibitors, primary screen, biochemical, AlphaScreen, human | AID 1259374, 2018 | AlphaScreen MITF homodimerization, bead proximity signal | actives 0.91% (n = 650,000) | inhibition, % at 2.6 µM | Microphthalmia-associated transcription factor (Homo sapiens), O75030; in the data active = inhibition above about 50%;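 also: 0% = vehicle wells with protein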
TEAD-YAP block = TEAD-YAP interaction inhibition, primary screen, TEAD-YAP interaction inhibitor project, luminescence, HEK-TIYL cells; actives 1.4% (n = 640,000); TEAD-Gal4/YAP UAS-luciferase luminescence; AID 1259422, 2018; inhibition, % at 9.12 µM; in the data active = inhibition above about 32%;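 also: 0% = median of test compound wells and 100% = reference inhibitor wells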
FBW7 activator = FBW7 E3 ligase activators, primary screen, biochemical, AlphaScreen, human; actives 0.13% (n = 650,000); normalized activity (activation), % at 26.1 µM; AlphaScreen FBW7–phospho-cyclin E peptide binding, activator screen; AID 1259310, 2017; F-box/WD repeat-containing protein 7 (Homo sapiens), Q969H0; in the data active = normalized activity above about 1.9%;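 also: purified mutant Fbw7 with reduced substrate affinity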
Target sequence (Q969H0 whole entry, looked up): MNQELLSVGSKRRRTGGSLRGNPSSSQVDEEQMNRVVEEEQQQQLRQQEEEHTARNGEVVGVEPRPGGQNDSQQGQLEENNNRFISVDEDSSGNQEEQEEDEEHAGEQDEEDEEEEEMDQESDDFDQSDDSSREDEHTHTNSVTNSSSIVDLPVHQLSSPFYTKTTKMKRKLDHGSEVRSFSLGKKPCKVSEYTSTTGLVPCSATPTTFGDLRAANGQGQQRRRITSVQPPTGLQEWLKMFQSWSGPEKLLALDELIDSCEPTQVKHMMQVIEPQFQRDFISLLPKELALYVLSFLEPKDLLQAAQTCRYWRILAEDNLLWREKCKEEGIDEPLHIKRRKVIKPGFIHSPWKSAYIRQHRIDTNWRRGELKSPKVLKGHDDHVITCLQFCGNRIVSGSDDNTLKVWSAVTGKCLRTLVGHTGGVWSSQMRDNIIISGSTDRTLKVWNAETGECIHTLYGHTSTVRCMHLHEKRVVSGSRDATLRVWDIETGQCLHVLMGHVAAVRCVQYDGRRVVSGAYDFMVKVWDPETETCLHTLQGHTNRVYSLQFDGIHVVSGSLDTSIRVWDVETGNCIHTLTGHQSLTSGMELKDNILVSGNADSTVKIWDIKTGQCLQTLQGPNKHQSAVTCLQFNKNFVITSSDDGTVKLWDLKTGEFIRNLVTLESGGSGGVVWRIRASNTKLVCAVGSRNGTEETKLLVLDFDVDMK
GPR151 activ = activators of human GPR151, primary screen, cell-based, PathHunter beta-arrestin, luminescence | G-protein coupled receptor 151 (Homo sapiens), Q8TDV0 | PathHunter beta-arrestin GPR151 cells | activation, % at 11.2 µM | actives 1% (n = 650,000); in the data active = activation above about 4.9%;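 also: 0% = median of compound wells and 100% = cells with positive control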
The depositor's hits bear a star; · = no result given. The list is not random: actives were taken first. Their share in the collection is about 3.5%.

SMILES	MITF inh	TEAD-YAP block	FBW7 activator	GPR151 activ
C=CCn1c(-c2ccc(OC)cc2)c(C)sc1=Nc1ccc(Br)cc1	9	-9	0	0
COc1cc(C(=O)Nc2ccccc2)c2ccccc2n1	5	24	0	0
CCOC(=O)C1CCN(C(=O)CSCc2c(Cl)cccc2Cl)CC1	2	3	0	-1
Nc1nc(SCC(=O)Nc2cccc([N+](=O)[O-])c2)sc1C(=O)Nc1nccs1	5	32*	0	-5
Cc1cc(N2CCCCC2)nc(NCCNC(=O)Nc2ccc(F)cc2F)n1	0	37*	0	-2
Cc1nc(C)n(-c2ccc(Nc3nccc(N(C)Cc4ccccc4)n3)cc2)n1	24	51*	1	0
O=C(Nc1nc2cc3c(cc2s1)OCO3)C1=COCCO1	4	52*	0	-12
NC(=S)N/N=C/c1cccc(O)c1O	106*	-9	-1	1
Cc1ccc(OCCCCCNCCO)cc1	-28	1	0	-1
Cc1ccccc1CN1CCN2C(=O)[C@@H]3CCCN3C(=O)[C@H]2C1	17	46*	1	-1
Cc1nc(CN2CCN(S(C)(=O)=O)CC2)cs1	-26	-17	0	0
Clc1cccc(-c2cnc3ccc(NCCc4cccnc4)nn23)c1	-1	94*	2.0*	-1
CCCNC1=C(N(C(C)=O)c2cccc(F)c2)C(=O)c2ccccc2C1=O	7	93*	0	-5
CC1CCN(c2nc(-c3ccc(C(C)(C)C)cc3)nc3ccccc23)CC1	-3	49*	0	0
Cc1cccc(-n2ncc3c(Nc4c(C)cc(C)cc4C)ncnc32)c1	7	57*	0	1
CNC(=O)c1ccccc1Nc1cc(NC(=O)Cc2ccc(F)cc2)ncc1C(F)(F)F	-7	72*	0	0
COC(=O)CSC1=C(C#N)C(c2ccc(C)o2)CC(=O)N1 (centres undefined)	7	56*	0	1
COc1ccc(CCNc2nc(NCCCN3CCCC3=O)nc3c2ncn3-c2ccsc2)cc1	16	7	0	-2
Cc1ccc(C(=O)COC(=O)c2ccc3c(c2)C(=O)N(c2ccc(C)c(Cl)c2)C3=O)cc1	1	6	0	-1
O=C1CCCN1CCn1cnc2c(NCCc3ccc(O)cc3)nc(N3CCN(c4ccccn4)CC3)nc21	5	36*	0	0
CC(=O)c1cccc(-c2nc(NCCCN3CCCC3=O)c3ncn(C(C)C)c3n2)c1	-4	44*	0	-1
C=CCn1c(SCCNCCO)nnc1C1CCCCC1	30	6	0	-1
COc1ccc(-c2noc(COc3cccc(OC)c3)n2)cc1	-15	0	0	-1
CCc1ccccc1NC(=O)c1ccc(NCc2ccc(OC)cc2)c([N+](=O)[O-])c1	2	57*	0	0
Cn1c(=O)n(Cc2ccccc2)c(=O)c2c1nc(NN)n2Cc1ccccc1	-2	-12	0	1
SMILES	MITF inh	TEAD-YAP block	FBW7 activator	GPR151 activ
COc1ccc(CN(C)Cc2nc(CCc3ccccc3)no2)c2cccnc12	6	35*	1	-1
CC(=O)Nc1ccc2nc(SCC(=O)N3CCN(c4ccccc4)CC3)sc2c1	10	14	1	-1
O=C(NCCCN1CCOCC1)c1ccc2nc(-c3ccco3)c(-c3ccco3)nc2c1	14	3	-1	0
Nc1ncnc(N2CCc3ccccc32)c1[N+](=O)[O-]	-3	36*	0	2
NC(CSC1CCCCO1)C(=O)O (centres undefined)	-8	-15	0	1
O=c1cc(CO)oc(C(Nc2cccc(F)c2)c2ccccn2)c1O (centres undefined)	12	4	0	3
CNS(=O)(=O)c1cc(O)c2c(S(=O)(=O)O)cc(S(=O)(=O)NC)cc2c1	12	-5	0	-1
CCN1CCN(C(=O)CCCOc2ccccc2)CC1	-1	43*	0	0
CC(C)c1ccc(NC(=O)c2cc(S(=O)(=O)N3CCCc4ccccc43)ccc2F)cc1	-1	6	0	0
O=C1C=CC(=O)N1CCCCCCN1C(=O)C=CC1=O	2	41*	0	-2
CCOC(=O)c1csc(NC(=O)c2ccc(S(=O)(=O)N3CCc4ccccc43)cc2)n1	20	35*	0	0
O=C1CCC(CCNCc2cccnc2)N1CC1(c2ccccc2)CCOCC1 (centres undefined)	1	0	0	0
CCc1c(C(=O)N/N=C/c2ccc(N(CC)CC)cc2O)nnn1-c1nonc1N	9	41*	0	-1
Cc1ccccc1NC(=O)CC(C)S(=O)(=O)c1cc2c(cc1C)NC(=O)CO2 (centres undefined)	8	-7	0	2
COc1ccc2c(c1)O[C@@H]1COc3cc(OC)c(OC)cc3[C@@H]1C2=O	33	32*	0	0
Cc1ccc2nc(-c3ccc(O)cc3)oc2c1	2	98*	0	-6
Cc1oc(C(=O)N2c3ccccc3CC2C)cc1S(=O)(=O)N(C)C (centres undefined)	-3	49*	0	-4
O=C(Nc1ccc2oc(-c3cc(Br)ccc3Cl)nc2c1)c1ccccc1I	-11	-3	0	1
CNC(=O)c1ccccc1Nc1cc(NC(=O)Cc2ccc(N)cc2)ncc1C(F)(F)F	-17	79*	1	-1
Oc1ccc(/C=N/n2c(-c3ccncc3)n[nH]c2=S)cc1O	63*	4	0	-1
Fc1ccccc1C1C=C(c2ccc(Br)cc2)Nc2nc3ccccc3n21 (centres undefined)	-4	-86	0	0
O=C1CSC(c2ccc(OC(F)F)cc2)N1c1ccc(Oc2ccccc2)cc1 (centres undefined)	14	0	1	-1
O=C(O)C1CCN(C(=O)CSc2nnc(NC3CCCCC3)s2)CC1	1	-1	0	-1
CCc1ccc2oc(-c3ccc(C)c(N)c3)nc2c1	15	43*	0	-7
Cc1cc2nc(-c3ccc(N)cc3)oc2cc1C	1	83*	0	-8
SMILES	MITF inh	TEAD-YAP block	FBW7 activator	GPR151 activ
Cc1ccn2cc(-c3ccc4ccccc4c3)nc2c1	-5	63*	0	-6
CC(C)CC1NC(=O)N(CC(=O)Nc2cccc(C#N)c2)C1=O (centres undefined)	-6	3	0	1
O=C(OCc1ccccc1)N1CCCN(CCc2ccncc2)CC1	5	-11	1.9*	0
O=C(NCc1ccc(Cl)cc1)C(=O)N/N=C/c1ccccc1	5	-5	0	3
O=C(Nc1ccncc1)c1ccc(C(=O)c2ccccc2)cc1	-10	55*	0	-3
COc1ccc(CCNC(=O)c2ccc3nc(Nc4ccc(-n5ccnc5)cc4)sc3c2)cc1	11	62*	0	2
COc1cccc(CC(C2CCN(Cc3ccccn3)CC2)N(C)C(=O)c2ccco2)c1 (centres undefined)	11	-9	0	0
O=C(CCl)NCCSc1ccc(Cl)cc1	-2	57*	0	1
